Among the data in ChEMBL document CHEMBL2218924, “A broad activity screen in support of a chemogenomic map for kinase signalling research and drug discovery” (Biochem J, 2013) are residual activity values, retold here.

Serine/threonine-protein kinase Nek7 (Homo sapiens), sequence (Q8TDX7 whole entry, looked up): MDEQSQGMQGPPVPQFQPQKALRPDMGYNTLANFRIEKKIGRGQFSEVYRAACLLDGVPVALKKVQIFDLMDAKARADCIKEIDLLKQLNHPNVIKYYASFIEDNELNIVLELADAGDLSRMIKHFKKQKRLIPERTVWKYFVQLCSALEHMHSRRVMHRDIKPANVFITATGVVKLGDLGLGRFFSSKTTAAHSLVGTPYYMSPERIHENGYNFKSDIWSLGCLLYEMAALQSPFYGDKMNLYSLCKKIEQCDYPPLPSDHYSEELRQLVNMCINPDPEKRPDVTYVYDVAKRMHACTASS

The target in one assay is Serine/threonine-protein kinase Nek6 (Homo sapiens) (UniProt Q9HC98). To be noted: at 1 µM.
Serine/threonine-protein kinase Nek6 (Homo sapiens), sequence (Q9HC98 whole entry): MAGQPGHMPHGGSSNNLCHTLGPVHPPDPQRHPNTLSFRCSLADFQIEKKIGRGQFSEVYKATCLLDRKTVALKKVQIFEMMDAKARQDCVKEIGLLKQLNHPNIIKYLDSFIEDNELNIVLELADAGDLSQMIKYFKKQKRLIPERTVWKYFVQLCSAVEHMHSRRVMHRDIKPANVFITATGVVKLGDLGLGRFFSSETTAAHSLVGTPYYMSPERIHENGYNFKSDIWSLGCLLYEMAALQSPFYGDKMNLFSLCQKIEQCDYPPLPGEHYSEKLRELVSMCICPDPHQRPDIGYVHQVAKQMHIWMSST
As to `COc1cc2ncnc(Nc3cccc(Cl)c3)c2cc1OC`, the residual activity is 109% (inactive).

In the case of `Cn1c2ccccc2c2c3c(c4c5ccccc5n(CCC#N)c4c21)CNC3=O`, the residual activity was 93% (inactive).

On to `O=C(c1ccccc1)c1ccc(N2CCOCC2)cc1O`, for which the residual activity was 92% (inactive).

On to `CC(C)(C)n1nc(Cc2cccc3ccccc23)c2c(N)ncnc21`, for which the residual activity was 94% (inactive).

Take `O=C1Cc2c([nH]c3ccc([N+](=O)[O-])cc23)-c2ccccc2N1`: the residual activity is 115% (inactive).

With `O=c1cc(N2CCOCC2)oc2c1ccc1ccccc12`, the residual activity is 100% (inactive).

Regarding `Nc1ncnc2c1c(-c1ccc(Oc3ccccc3)cc1)cn2C1CCCC1`, the residual activity was 78% (inactive).

Regarding `CCCC(=O)Oc1ccc2[nH]c(C(=O)c3cc4ccccc4[nH]3)cc2c1`, the residual activity was 89% (inactive).

In the case of `O=C1NC(=O)c2c1c1c3ccccc3[nH]c1n1cncc21`, the residual activity is 98% (inactive).

On to `Nc1ncnc2[nH]nc(Nc3ccc(F)cc3)c12`, for which the residual activity is 118% (inactive).

`O=C1NC(=O)C(c2c[nH]c3ccccc23)=C1c1c[nH]c2ccccc12`: the residual activity is 117% (inactive).

For `NC(=O)Nc1sc(-c2ccc(F)cc2)cc1C(N)=O`, the residual activity was 104% (inactive).

With `Nc1ncnc2c1cnn2-c1ccccc1`, the residual activity was 99% (inactive).

Consider `COc1cc2nccc(Oc3ccc(NC(=S)NC(=O)c4ccccc4C)cc3)c2cc1OC`, for which the residual activity was 95% (inactive).

In the case of `O=c1cc(N2CCNCC2)oc2c(-c3ccccc3)cccc12`, the residual activity is 80% (inactive).

Take `O=C(O)/C=C/c1cc(Br)c(Br)c(Br)c1Br`: the residual activity is 96% (inactive).

As for `N#C/C(=C1/Nc2ccccc2S1)c1ccnc(NCCc2cccnc2)n1`, the residual activity is 119% (inactive).

The target is the same in the next assay. To be noted: at 10 µM.
Consider `COc1cc2ncnc(Nc3cccc(Cl)c3)c2cc1OC`, for which the residual activity was determined as 117%.

For the compound `N#Cc1c(NC(=O)c2cccc3ccccc23)sc2c1CCCC2`, the residual activity was found to be 93%.

As to `Cn1c2ccccc2c2c3c(c4c5ccccc5n(CCC#N)c4c21)CNC3=O`, the residual activity is 113%.

Regarding `CC(C)(C)n1nc(Cc2cccc3ccccc23)c2c(N)ncnc21`, the residual activity is 116%.

For the compound `O=C1Cc2c([nH]c3ccc([N+](=O)[O-])cc23)-c2ccccc2N1`, the residual activity worked out at 118%.

On to `O=c1cc(N2CCOCC2)oc2c1ccc1ccccc12`, for which the residual activity was determined as 106%.

As for `Nc1ncnc2c1c(-c1ccc(Oc3ccccc3)cc1)cn2C1CCCC1`, the residual activity came out at 99%.

Take `O=C1NC(=O)c2c1c1c3ccccc3[nH]c1n1cncc21`: the residual activity amounted to 90%.

With `Nc1ncnc2[nH]nc(Nc3ccc(F)cc3)c12`, the residual activity was determined as 106%.

On to `O=C1NC(=O)C(c2c[nH]c3ccccc23)=C1c1c[nH]c2ccccc12`, for which the residual activity amounted to 127%.

For `NC(=O)Nc1sc(-c2ccc(F)cc2)cc1C(N)=O`, the residual activity came to 106%.

In the case of `COc1ccc2c(c1)c(C1=C(c3c[nH]c4ccccc34)C(=O)NC1=O)cn2CCCN(C)C`, the residual activity turned out to be 107%.

Consider `O=C(O)/C=C/c1cc(Br)c(Br)c(Br)c1Br`, for which the residual activity was found to be 86%.

A further assay addresses Serine/threonine-protein kinase Nek7 (Homo sapiens) (UniProt Q8TDX7). To be noted: at 1 µM.
On to `COc1cc2ncnc(Nc3cccc(Cl)c3)c2cc1OC`, for which the residual activity is 102% (inactive).

In the case of `O=C1Cc2c([nH]c3ccc(Br)cc23)-c2ccccc2N1`, the residual activity was 100% (inactive).

As to `Cn1c2ccccc2c2c3c(c4c5ccccc5n(CCC#N)c4c21)CNC3=O`, the residual activity was 95% (inactive).

As for `O=C(c1ccccc1)c1ccc(N2CCOCC2)cc1O`, the residual activity is 116% (inactive).

Turning to `CC(C)(C)n1nc(Cc2cccc3ccccc23)c2c(N)ncnc21`, the residual activity was 90% (inactive).

With `Oc1cccc(-c2nc(N3CCOCC3)c3oc4ncccc4c3n2)c1`, the residual activity is 100% (inactive).

With `O=C1Cc2c([nH]c3ccc([N+](=O)[O-])cc23)-c2ccccc2N1`, the residual activity was 106% (inactive).

Turning to `O=c1cc(N2CCOCC2)oc2c1ccc1ccccc12`, the residual activity is 103% (inactive).

Regarding `Nc1ncnc2c1c(-c1ccc(Oc3ccccc3)cc1)cn2C1CCCC1`, the residual activity was 97% (inactive).

For `COc1cc2nccc(Oc3ccc(NC(=O)Nc4cc(C)on4)c(Cl)c3)c2cc1OC`, the residual activity is 98% (inactive).

Regarding `CCCC(=O)Oc1ccc2[nH]c(C(=O)c3cc4ccccc4[nH]3)cc2c1`, the residual activity is 91% (inactive).

As to `O=C1NC(=O)c2c1c1c3ccccc3[nH]c1n1cncc21`, the residual activity was 100% (inactive).

Consider `Nc1ncnc2[nH]nc(Nc3ccc(F)cc3)c12`, for which the residual activity was 100% (inactive).

Turning to `NC(=O)Nc1sc(-c2ccc(F)cc2)cc1C(N)=O`, the residual activity is 102% (inactive).

Regarding `Nc1ncnc2c1cnn2-c1ccccc1`, the residual activity is 87% (inactive).

In the case of `COc1cc2nccc(Oc3ccc(NC(=S)NC(=O)c4ccccc4C)cc3)c2cc1OC`, the residual activity is 98% (inactive).

On to `O=c1cc(N2CCNCC2)oc2c(-c3ccccc3)cccc12`, for which the residual activity was 104% (inactive).

Regarding `CC(C)c1nn(-c2c(Cl)cccc2Cl)c2nc(Cc3ccc(OCCO)cc3)[nH]c(=O)c12`, the residual activity was 87% (inactive).

A further assay shares this target. To be noted: at 10 µM.
Turning to `COc1cc2ncnc(Nc3cccc(Cl)c3)c2cc1OC`, the residual activity is 115% (inactive).

Regarding `COc1cc2c(cc1OC)-c1n[nH]c(Nc3cccc(F)c3)c1C2`, the residual activity is 113% (inactive).

Regarding `O=C1Cc2c([nH]c3ccc(Br)cc23)-c2ccccc2N1`, the residual activity is 94% (inactive).

On to `Cn1c2ccccc2c2c3c(c4c5ccccc5n(CCC#N)c4c21)CNC3=O`, for which the residual activity was 80% (inactive).

`Oc1cccc(-c2nc(N3CCOCC3)c3oc4ncccc4c3n2)c1`: the residual activity was 96% (inactive).

As for `O=C1Cc2c([nH]c3ccc([N+](=O)[O-])cc23)-c2ccccc2N1`, the residual activity is 104% (inactive).

Consider `O=c1cc(N2CCOCC2)oc2c1ccc1ccccc12`, for which the residual activity was 95% (inactive).

Turning to `O=C1Nc2ccccc2/C1=C\c1c(Cl)[nH]c2ccccc12`, the residual activity is 142% (inactive).

For the compound `Nc1ncnc2c1c(-c1ccc(Oc3ccccc3)cc1)cn2C1CCCC1`, the residual activity is 105% (inactive).

Take `COc1cc2nccc(Oc3ccc(NC(=O)Nc4cc(C)on4)c(Cl)c3)c2cc1OC`: the residual activity was 103% (inactive).

Consider `CCCC(=O)Oc1ccc2[nH]c(C(=O)c3cc4ccccc4[nH]3)cc2c1`, for which the residual activity was 93% (inactive).

In the case of `O=C1NC(=O)c2c1c1c3ccccc3[nH]c1n1cncc21`, the residual activity is 86% (inactive).

With `Nc1ncnc2[nH]nc(Nc3ccc(F)cc3)c12`, the residual activity was 96% (inactive).

As for `NC(=O)Nc1sc(-c2ccc(F)cc2)cc1C(N)=O`, the residual activity was 103% (inactive).

Regarding `O=C(NC(NC(=S)Nc1ccc(F)c([N+](=O)[O-])c1)C(Cl)(Cl)Cl)C(c1ccccc1)c1ccccc1` (configuration not stated), the residual activity was 96% (inactive).

Turning to `Nc1ncnc2c1cnn2-c1ccccc1`, the residual activity was 85% (inactive).

As for `COc1cc2nccc(Oc3ccc(NC(=S)NC(=O)c4ccccc4C)cc3)c2cc1OC`, the residual activity was 91% (inactive).

Take `O=c1cc(N2CCNCC2)oc2c(-c3ccccc3)cccc12`: the residual activity is 95% (inactive).

For `CC(C)c1nn(-c2c(Cl)cccc2Cl)c2nc(Cc3ccc(OCCO)cc3)[nH]c(=O)c12`, the residual activity was 84% (inactive).

A word on the residual activity: it is the signal under treatment as a percentage of the control signal.
